The nature of experiment [1]: binders of probe aFSTL3 on microarray, primary screen, stem cell growth factor project, biochemical, small-molecule microarray, fluorescence 635/667 (AID 1064).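 Further: measures binding of the biotinylated anti-FSTL3 antibody to printed compounds.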 Conditions: higher = more signal.
Experiment [2] in a line: binders from COS7 lysate, DM2A8 probe, primary screen, torsin A project, cell lysate, small-molecule microarray, fluorescence 635/667 (AID 1065). Conditions: higher = more signal, COS7 lysate expressing mutant human TOR1A.
A short description of experiment [3]: binders of probe aFGF2 on microarray, primary screen, stem cell growth factor project, biochemical, small-molecule microarray, fluorescence 635/667 (AID 1067).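 Further: measures binding of biotinylated aFGF2 protein to printed compounds on slides; z-score merges feature fluorescence and signal-to-noise across triplicate slides.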 The settings on record: higher = more signal.
A short description of experiment [4]: binders of probe aFGF10 on microarray, primary screen, stem cell growth factor project, biochemical, small-molecule microarray, fluorescence 635/667 (AID 1071).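 Further: score merges 667 nm spot intensity and signal to noise from triplicate slides.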 Conditions: higher = more signal.
Experiment [5] concerns the target Neurogenic locus notch homolog protein 2 (Homo sapiens) (UniProt Q04721). Nature of the experiment: Notch2 binders on small-molecule microarrays, primary screen, biochemical, small-molecule microarray, 635 nm fluorescence, stem cell growth factors (AID 1073). Conditions: Notch2 binding, higher = more signal.
In experiment [6] the target is Pro-neuregulin-1, membrane-bound isoform (Homo sapiens) (UniProt Q02297). Nature of the experiment: NRG1 binders on small-molecule microarrays, primary screen, psychiatric disease protein project, biochemical, small-molecule microarray, fluorescence 635/667 (AID 1075).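 Further: score combines 667 nm spot fluorescence with signal to noise.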 The settings on record: NRG1 binding, 635 nm fluorescence, higher = more signal.
Experiment [7] relates to Neuregulin-1 EGF-like domain. Put plainly: binders of neuregulin-1 EGF-like domain, primary screen, biochemical, small-molecule microarray, 635 nm fluorescence (AID 1081).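 Further: binding of the protein to compounds printed on small-molecule microarray slides.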 The settings on record: small-molecule microarray binding, higher = more signal.
The nature of experiment [8]: FRG1 promoter luciferase signal modulators, primary screen, FRG1 inhibition for FSHD, cell-based, C2C12 myotubes, firefly/Renilla luciferase, luminescence (AID 1084). Conditions: higher = more signal, called active from +8 up or from −8 down.
A short description of experiment [9]: binders of probe aFST on microarray, primary screen, stem cell growth factor project, biochemical, small-molecule microarray, fluorescence 635/667 (AID 1086).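 Further: score merges 667 nm fluorescence with signal-to-noise of each printed compound spot.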 Conditions: higher = more signal.
Experiment [10] in a line: binders of probe aHhip on microarray, primary screen, stem cell growth factor project, biochemical, small-molecule microarray, fluorescence 635/667 (AID 1087).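 Further: score merges spot fluorescence at 667nm with spot signal to noise ratio.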 The settings on record: higher = more signal.
In experiment [11] the test system is PRMT1 (protein arginine N-methyltransferase 1). Nature of the experiment: PRMT1 binders on small-molecule microarrays, primary screen, biochemical, small-molecule microarray, 635 nm fluorescence (AID 1088).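 Further: binding of Prmt1 protein to compounds spotted on small-molecule microarray slides.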 The settings on record: small-molecule microarray binding, higher = more signal.
A short description of experiment [12]: yeast growth modulation, basal conditions, primary screen, YJM789 clinical isolate, OD600, 24 h (AID 1089).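 Further: growth of clinical yeast isolate S. cerevisiae YJM 789 seeded 1000 cells per well; test concentration not given here.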 The settings on record: S. cerevisiae YJM789 growth, higher = more signal, called active from +8 up or from −8 down.
Experiment [13] in a line: fission yeast growth modulation, primary screen, strain 972, OD600, 24 h, no modulator (AID 1090).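 Further: basal condition with compound alone and no growth modifier present; test concentration not given here.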 The settings on record: S. pombe 972 growth, higher = more signal, called active from +8 up or from −8 down.
Experiment [14] in a line: S. cerevisiae growth modulation with rapamycin, primary screen, strain BY4716, OD600, 96 h (AID 1091). Further: test concentration not given here. Conditions: higher = more signal, called active from +8 up or from −8 down.
In experiment [15] the target is Torsin-1A-interacting protein 2 (Homo sapiens) (UniProt Q8NFQ8). Nature of the experiment: LULL1 binders on small-molecule microarray, primary screen, cell lysate, human LULL1 lysate, 635/667 nm fluorescence (AID 1092).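 Further: probe is lysate of COS7 cells overexpressing human LULL1; score merges per-feature 667 nm fluorescence with signal-to-noise.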 The settings on record: hLULL1 lysate binding, 635 nm fluorescence, higher = more signal.
Experiment [16] is described as follows: E. coli growth modulation, two-sided OD650, primary screen, E. coli filamentation project, strain DRC41, 24 h (AID 1093).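 Further: MC1000 strain lacking acrAB efflux and sulA so SOS filamentation is blocked; test concentration not given here.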 The settings on record: OD650, 24 h, higher = more signal, called active from +8 up or from −8 down.
Experiment [17] can be described thus: small-molecule microarray binders of probe aLefty2, primary screen, biochemical, biotinylated probe, 635/667 nm fluorescence (AID 1094).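 Further: score merges spot fluorescence near 667 nm with spot signal-to-noise ratio.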 The settings on record: higher = more signal.
For experiment [18], the system named is Noggin (protein binding on small-molecule microarray). Put plainly: Noggin binders on small-molecule microarray, primary screen, biochemical, 635/667 nm fluorescence (AID 1095).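 Further: score merges 667 nm feature fluorescence with signal to noise over triplicate slides.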 Conditions: 635 nm fluorescence, higher = more signal.
Experiment [19] addresses Neurogenic locus notch homolog protein 3 (Homo sapiens) (UniProt Q9UM47). Nature of the experiment: NOTCH3 binders on small-molecule microarray, primary screen, biochemical, 635/667 nm fluorescence (AID 1096). Conditions: NOTCH3 binding, 635 nm fluorescence, higher = more signal.
Experiment [20] can be described thus: small-molecule microarray binders of probe aEGFR, primary screen, biochemical, biotinylated probe, 635/667 nm fluorescence (AID 1097).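 Further: probe is a biotinylated anti-EGFR antibody binding compounds printed on slides; score combines fluorescence near 667 nm and signal to noise of each spot.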 The settings on record: higher = more signal.

From PubChem BioAssay come the findings set out here.

Molecules are shown by their SMILES. Active and inactive are the calls of the source.

Sequence of Neurogenic locus notch homolog protein 2 (Homo sapiens) (Q04721 whole entry, looked up, canonical isoform): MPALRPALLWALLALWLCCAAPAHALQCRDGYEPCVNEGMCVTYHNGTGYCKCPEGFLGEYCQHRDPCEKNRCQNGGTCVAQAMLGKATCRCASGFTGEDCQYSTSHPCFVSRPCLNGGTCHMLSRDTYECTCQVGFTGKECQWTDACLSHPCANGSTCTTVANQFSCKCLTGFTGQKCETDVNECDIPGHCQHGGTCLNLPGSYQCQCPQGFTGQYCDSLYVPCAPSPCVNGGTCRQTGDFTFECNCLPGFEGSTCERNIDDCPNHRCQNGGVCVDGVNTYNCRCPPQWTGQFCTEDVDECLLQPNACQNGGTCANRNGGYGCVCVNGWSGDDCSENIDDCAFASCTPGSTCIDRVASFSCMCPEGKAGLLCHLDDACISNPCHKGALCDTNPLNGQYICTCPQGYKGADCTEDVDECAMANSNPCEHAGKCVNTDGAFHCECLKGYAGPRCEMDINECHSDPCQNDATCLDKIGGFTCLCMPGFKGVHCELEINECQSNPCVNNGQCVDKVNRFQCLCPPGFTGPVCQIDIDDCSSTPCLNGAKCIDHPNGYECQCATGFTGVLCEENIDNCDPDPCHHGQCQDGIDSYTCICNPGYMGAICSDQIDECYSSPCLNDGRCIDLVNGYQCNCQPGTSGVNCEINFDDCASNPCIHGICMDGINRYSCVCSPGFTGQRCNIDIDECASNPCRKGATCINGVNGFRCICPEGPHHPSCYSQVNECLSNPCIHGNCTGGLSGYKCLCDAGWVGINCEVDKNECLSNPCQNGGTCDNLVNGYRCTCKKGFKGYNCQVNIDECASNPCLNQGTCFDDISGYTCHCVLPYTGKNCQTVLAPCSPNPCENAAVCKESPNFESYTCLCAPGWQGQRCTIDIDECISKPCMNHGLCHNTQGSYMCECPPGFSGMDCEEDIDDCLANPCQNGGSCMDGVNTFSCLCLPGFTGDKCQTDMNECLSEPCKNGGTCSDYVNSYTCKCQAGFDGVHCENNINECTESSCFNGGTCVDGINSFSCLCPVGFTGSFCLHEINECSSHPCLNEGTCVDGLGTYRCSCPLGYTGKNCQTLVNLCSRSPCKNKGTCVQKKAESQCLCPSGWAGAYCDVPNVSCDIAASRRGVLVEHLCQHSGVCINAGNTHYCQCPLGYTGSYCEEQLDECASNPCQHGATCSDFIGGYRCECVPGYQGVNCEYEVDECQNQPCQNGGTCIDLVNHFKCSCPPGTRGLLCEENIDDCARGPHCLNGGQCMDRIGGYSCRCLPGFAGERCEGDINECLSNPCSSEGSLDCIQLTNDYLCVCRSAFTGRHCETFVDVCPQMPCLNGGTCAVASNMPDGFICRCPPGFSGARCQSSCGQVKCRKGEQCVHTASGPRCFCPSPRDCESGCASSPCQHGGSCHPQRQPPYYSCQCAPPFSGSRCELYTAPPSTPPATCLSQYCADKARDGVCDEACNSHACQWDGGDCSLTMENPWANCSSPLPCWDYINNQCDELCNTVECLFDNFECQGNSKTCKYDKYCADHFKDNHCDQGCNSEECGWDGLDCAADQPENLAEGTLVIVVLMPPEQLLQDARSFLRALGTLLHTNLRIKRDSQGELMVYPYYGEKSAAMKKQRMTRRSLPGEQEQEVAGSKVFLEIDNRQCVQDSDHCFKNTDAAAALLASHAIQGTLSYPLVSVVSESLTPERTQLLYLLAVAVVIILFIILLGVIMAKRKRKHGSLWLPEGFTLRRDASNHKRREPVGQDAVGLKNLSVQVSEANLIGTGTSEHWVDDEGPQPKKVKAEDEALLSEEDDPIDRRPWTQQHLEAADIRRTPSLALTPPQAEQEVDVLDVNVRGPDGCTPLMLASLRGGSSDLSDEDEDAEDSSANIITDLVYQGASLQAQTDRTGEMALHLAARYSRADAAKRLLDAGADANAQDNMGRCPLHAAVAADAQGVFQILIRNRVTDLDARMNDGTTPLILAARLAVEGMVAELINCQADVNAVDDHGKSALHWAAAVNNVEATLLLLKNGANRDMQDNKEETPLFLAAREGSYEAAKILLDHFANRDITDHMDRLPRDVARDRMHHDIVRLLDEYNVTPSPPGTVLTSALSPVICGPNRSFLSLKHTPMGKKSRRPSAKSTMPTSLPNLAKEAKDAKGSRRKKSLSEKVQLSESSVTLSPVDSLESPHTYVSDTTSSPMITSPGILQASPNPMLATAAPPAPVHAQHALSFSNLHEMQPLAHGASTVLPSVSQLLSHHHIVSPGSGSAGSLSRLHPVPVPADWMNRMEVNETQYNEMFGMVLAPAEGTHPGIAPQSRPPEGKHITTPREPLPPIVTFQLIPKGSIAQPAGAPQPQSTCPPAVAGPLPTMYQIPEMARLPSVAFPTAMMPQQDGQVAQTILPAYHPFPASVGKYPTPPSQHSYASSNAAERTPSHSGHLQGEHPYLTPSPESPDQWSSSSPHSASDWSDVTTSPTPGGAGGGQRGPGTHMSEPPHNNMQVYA
Sequence of Neurogenic locus notch homolog protein 3 (Homo sapiens) (Q9UM47 whole entry, looked up): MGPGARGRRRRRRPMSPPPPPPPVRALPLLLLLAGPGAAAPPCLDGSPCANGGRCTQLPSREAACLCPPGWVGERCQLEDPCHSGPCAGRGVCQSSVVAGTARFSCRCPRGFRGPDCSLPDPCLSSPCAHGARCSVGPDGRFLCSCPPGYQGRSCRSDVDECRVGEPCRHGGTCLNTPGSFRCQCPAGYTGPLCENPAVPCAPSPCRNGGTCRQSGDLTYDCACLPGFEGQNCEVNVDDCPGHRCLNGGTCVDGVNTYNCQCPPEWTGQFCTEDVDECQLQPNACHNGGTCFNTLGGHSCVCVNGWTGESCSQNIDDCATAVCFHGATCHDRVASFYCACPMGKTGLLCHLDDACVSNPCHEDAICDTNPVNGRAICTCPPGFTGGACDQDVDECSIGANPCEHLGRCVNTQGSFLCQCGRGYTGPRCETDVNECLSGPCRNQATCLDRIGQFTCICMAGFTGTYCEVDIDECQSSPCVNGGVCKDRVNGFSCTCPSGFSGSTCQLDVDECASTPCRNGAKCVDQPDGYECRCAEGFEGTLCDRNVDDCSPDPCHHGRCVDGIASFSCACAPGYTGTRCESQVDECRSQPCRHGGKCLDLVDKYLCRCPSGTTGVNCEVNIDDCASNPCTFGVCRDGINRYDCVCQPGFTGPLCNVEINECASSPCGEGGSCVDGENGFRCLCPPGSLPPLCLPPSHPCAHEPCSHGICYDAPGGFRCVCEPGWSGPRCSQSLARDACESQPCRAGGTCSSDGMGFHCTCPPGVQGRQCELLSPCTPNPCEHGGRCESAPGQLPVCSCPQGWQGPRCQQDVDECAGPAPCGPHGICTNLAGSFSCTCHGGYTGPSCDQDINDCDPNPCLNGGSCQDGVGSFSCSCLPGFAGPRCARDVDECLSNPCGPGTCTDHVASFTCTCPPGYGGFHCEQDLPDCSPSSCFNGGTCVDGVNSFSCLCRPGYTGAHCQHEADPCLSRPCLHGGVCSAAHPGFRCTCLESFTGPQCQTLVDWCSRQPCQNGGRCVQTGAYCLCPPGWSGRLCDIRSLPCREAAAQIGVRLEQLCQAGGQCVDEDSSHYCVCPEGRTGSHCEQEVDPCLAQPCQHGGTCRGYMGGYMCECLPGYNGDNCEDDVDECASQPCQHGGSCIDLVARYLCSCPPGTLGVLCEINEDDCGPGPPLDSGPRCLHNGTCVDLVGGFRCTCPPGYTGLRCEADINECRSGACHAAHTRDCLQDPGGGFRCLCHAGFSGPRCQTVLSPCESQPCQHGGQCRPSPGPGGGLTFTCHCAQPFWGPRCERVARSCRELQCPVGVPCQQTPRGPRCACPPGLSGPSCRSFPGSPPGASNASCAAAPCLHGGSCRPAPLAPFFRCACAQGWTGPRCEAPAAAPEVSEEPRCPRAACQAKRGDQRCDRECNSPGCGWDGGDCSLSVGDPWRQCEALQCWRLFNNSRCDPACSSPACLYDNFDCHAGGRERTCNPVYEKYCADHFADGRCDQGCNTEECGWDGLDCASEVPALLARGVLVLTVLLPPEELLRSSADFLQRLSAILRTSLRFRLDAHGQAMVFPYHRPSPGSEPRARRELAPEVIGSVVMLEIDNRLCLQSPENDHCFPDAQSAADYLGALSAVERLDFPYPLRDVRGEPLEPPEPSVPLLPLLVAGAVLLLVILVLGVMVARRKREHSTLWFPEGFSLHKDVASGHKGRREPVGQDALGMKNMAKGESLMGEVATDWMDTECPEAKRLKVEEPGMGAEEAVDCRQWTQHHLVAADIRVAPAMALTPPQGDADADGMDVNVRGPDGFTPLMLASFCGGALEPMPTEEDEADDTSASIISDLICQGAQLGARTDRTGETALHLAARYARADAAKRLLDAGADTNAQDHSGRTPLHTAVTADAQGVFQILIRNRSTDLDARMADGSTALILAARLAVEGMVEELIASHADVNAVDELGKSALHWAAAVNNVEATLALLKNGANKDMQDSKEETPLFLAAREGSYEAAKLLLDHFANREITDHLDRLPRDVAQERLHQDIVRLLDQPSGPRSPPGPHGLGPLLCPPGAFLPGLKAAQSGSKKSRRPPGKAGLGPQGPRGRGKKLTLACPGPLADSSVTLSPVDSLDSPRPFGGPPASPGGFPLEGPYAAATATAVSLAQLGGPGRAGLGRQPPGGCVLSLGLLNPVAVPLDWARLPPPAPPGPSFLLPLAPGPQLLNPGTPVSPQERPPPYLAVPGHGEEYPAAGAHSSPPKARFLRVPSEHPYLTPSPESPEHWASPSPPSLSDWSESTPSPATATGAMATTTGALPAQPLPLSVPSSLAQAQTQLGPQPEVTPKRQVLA

Regarding `O=C1OCCC=C[C@H]2OC34C=CCN(CCN5CCOCC5)C(=O)[C@H]3N(CCO)C(=O)[C@@H]4C12` (stereo not given in full), the composite z-score in [1] is -0.217; in [2], 1.12; in experiment [3], -0.179; in experiment [4], 0.127; in experiment [5], -0.621; in experiment [6] it was -0.714. The composite z-score in experiment [7] is 0.916; in [9] it was -0.569; in experiment [10] it was -0.489; in [11], 0.134; in experiment [15], -0.114; in experiment [17] it was -0.145. For the same compound, the composite z-score is 0.922 in experiment [18], 0.439 in [19] and -0.23 in [20]. The z-score in experiment [8] is -0.0663 (inactive); in experiment [12] it was -0.698 (inactive); in [13], -0.518 (inactive); in experiment [14], -0.482 (inactive); in experiment [16], 0.0484 (inactive).

`CN(C)CCCC[C@@H]1NC(=O)[C@@H]2C[C@H](C(=O)NCCCCCN)[C@H](c3ccc(O)cc3)N2C1=O`: the composite z-score in experiment [1] was 0.591; in experiment [2], 0.137; in experiment [3] it was -0.043; in experiment [4], -0.285; in [5], 0.235; in experiment [6], 2.23. Besides, the composite z-score in experiment [7] was 0.293; in experiment [9] it was 0.0993; in experiment [10] it was -0.0324; in experiment [11] it was 0.255; in [15] it was 2.6; in experiment [17], -0.0862. Moreover, the composite z-score in experiment [18] is -0.668; in [19], -0.0504; in experiment [20] it was -0.075. Besides, the z-score in experiment [8] was -0.926 (inactive); in experiment [12], 0.212 (inactive); in experiment [13], -0.977 (inactive); in experiment [14] it was 0.213 (inactive); in experiment [16] it was 0.0706 (inactive).

As to `O=C1C2C=CC(C(O)c3ccc(Br)cc3)N(n3cnnc3)C2C(=O)N1Cc1ccccc1` (stereo not given), the composite z-score in experiment [1] was -0.0627; in experiment [2], 0.52; in experiment [3], 0.0488; in [4] it was 0.533; in [5], 1.3; in experiment [6], 0.0603. In addition, the composite z-score worked out at 0.722 in experiment [7]; 0.549 in experiment [9]; 0.134 in [10]; 1.56 in [11]; 2.83 in [15]; 0.126 in [17]. The composite z-score in [18] is 0.57; in experiment [19] it was 1.03; in experiment [20], 0.115. Besides, the z-score is 0.258 (inactive) in [8]; -26.6 (active) in experiment [12]; -16 (active) in [13]; 0.881 (inactive) in experiment [14]; -0.415 (inactive) in experiment [16].

Regarding `C=CCC(OC(C)=O)[C@@H]1[C@@H](N(Cc2cc3ccccc3o2)C(=O)c2cccc3ccccc23)c2cc(OCCCO)ccc2N1C(=O)Cc1ccc(OC)cc1` (stereo not given in full), the composite z-score in experiment [1] was -0.295; in [2] it was -0.52; in experiment [3], -0.0128; in experiment [4], 0.0939; in [5], 0.0751; in [6], 0.758. Moreover, the composite z-score was 0.111 in [7]; -0.0464 in experiment [9]; -0.109 in experiment [10]; 0.21 in experiment [11]; 1.33 in experiment [15]; -0.0745 in [17]. Further, the composite z-score in [18] was 0.342; in [19] it was -0.351; in [20], -0.0967. Further, the z-score in experiment [8] is -0.709 (inactive); in experiment [12] it was -0.0559 (inactive); in experiment [13], -0.28 (inactive); in [14], 0.351 (inactive); in experiment [16], -0.829 (inactive).

Take `NC(=O)[C@@]1(CCS(=O)(=O)c2ccccc2)N=C(c2ccc(OCCCO)cc2)O[C@H]1c1ccccc1`: the composite z-score is 0.287 in [1]; 1.54 in experiment [2]; 0.103 in [3]; 0.58 in experiment [4]; 0.251 in [5]; 0.0342 in experiment [6]. In addition, the composite z-score in [7] is 1.3; in experiment [9] it was 0.893; in [10] it was -0.0645; in [11], 1.54; in experiment [15], 3.6; in experiment [17], -0.046. Also, the composite z-score is -0.316 in experiment [18], 0.667 in [19] and -0.0703 in experiment [20]. The z-score is -1.19 (inactive) in experiment [8]; -0.0366 (inactive) in experiment [12]; -1.58 (inactive) in experiment [13]; -0.918 (inactive) in experiment [14]; 0.515 (inactive) in [16].
